{
  "source": "the supplement of paper PMC6555819",
  "data": [
    {"system": "LXRa homodimer (NR concentration 270 nM)", "assay": "PBM binding z-score (relative to random genomic background probes); higher = stronger binding; sequences stand for … in GC…GCGATTGACAGCGTAGAATGAAGG", "method_in_brief": "(§1)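 Regression normalization was applied to scanned fluorescence from custom Agilent 4×180K protein-binding microarrays. Before scanning, arrays were incubated 1 h with ligand-free nuclear receptor dimers, and binding was detected with antibodies against each partner (one per run). Binding z-scores use the random background probes as reference.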", "values": [
      {"sequence": "CCTACTGGGCCATTCAGAGGTCAGTGATCATATG", "PBM binding z-score": 2.35},
      {"sequence": "CCTCGGAGGACAACAGGAGGTTAGAGCTGCCAGA", "PBM binding z-score": -0.064},
      {"sequence": "TGAATCAGGTTAAAGATCAGGGAACGTGGCGTCG", "PBM binding z-score": -0.19},
      {"sequence": "CGTCCATGGTCAGCAGGTCAGTGAAAGCGACGTG", "PBM binding z-score": -0.348},
      {"sequence": "GCGACTGGGGCCAAGCAGGTTACCATAAGGTTGG", "PBM binding z-score": -0.686},
      {"sequence": "CTGGAAAGGTCGGTTGAGGTGAGTATACGGATAA", "PBM binding z-score": 0.136},
      {"sequence": "TCATATAGGTAAAGGTCAAAGTCGAACGATATGA", "PBM binding z-score": 4.7},
      {"sequence": "ACAGACAGGTGATGGAGGTAACTCAGGCTATCAT", "PBM binding z-score": -0.062},
      {"sequence": "TTACCAAGGTGAGCTGAGGACGTTGATCCAACTC", "PBM binding z-score": -0.767},
      {"sequence": "TCTAGTTGGTCAAAGGTCACACACTCGAAATGCG", "PBM binding z-score": 4},
      {"sequence": "ACTAGCAGGCCAAGGGTAACTCAAGATTAGTCCG", "PBM binding z-score": -0.457},
      {"sequence": "CGTCCCAGGTCAAAGGTCAGTGAAGAGATGACGG", "PBM binding z-score": 2.98},
      {"sequence": "GCGACTAGGGCAAAGCAGGTTACCATAAGGTTGG", "PBM binding z-score": -0.0293},
      {"sequence": "ATCTCTAGGCAACCAAGTTCAGTGAATGCCGAAC", "PBM binding z-score": 0.263},
      {"sequence": "GCATATAGGAAATACAAGGTGAAAGTCCGATTGT", "PBM binding z-score": -0.095},
      {"sequence": "ATCTCTAGGTAACCAAGTTCAGTTAATGCCGAAC", "PBM binding z-score": 1.38},
      {"sequence": "GCGACTGGGGCAAAGCAGGGTACCATAAGGTTGG", "PBM binding z-score": -0.964},
      {"sequence": "CTACCAAGGTGAACAAGGTTGTTGATTACTATTC", "PBM binding z-score": -0.172},
      {"sequence": "CCTGCTAGGTCAATTGTCAGCTAAAGCAGCTCGC", "PBM binding z-score": 0.111},
      {"sequence": "GCTCGGAGGACAAGGTCATAGCTTTGTCCGTAGA", "PBM binding z-score": 0.47},
      {"sequence": "ACTCGGAGGAAAAAGGTCAGAGCTACGCCAGTGA", "PBM binding z-score": 0.501},
      {"sequence": "TCTCGGAGGACACGAAGGTCAGAGCGTTCCAGAG", "PBM binding z-score": 0.0459},
      {"sequence": "GGAACGATGGCAAAGTTGATAGCATCTGTCGACG", "PBM binding z-score": -0.475},
      {"sequence": "CCTATTAGTTGACCATAAGGGCAACCAAAGCTCG", "PBM binding z-score": 0.675},
      {"sequence": "TCATATAGGTAAATGCTAGCTGAAAGTCCGATCT", "PBM binding z-score": -0.000947},
      {"sequence": "GCTAGCAGGCCATTTGGGTCACTCATTGACGGGC", "PBM binding z-score": -0.528},
      {"sequence": "GGAACGGGGGCAAAGTTGATAGCATCTGTCGACG", "PBM binding z-score": 0.259},
      {"sequence": "TTACCAAGGTGAGCTGAGGTCGTTGGTCCAACTC", "PBM binding z-score": -0.436},
      {"sequence": "CCTTGGAGGACAGAAGGTCAGAGCTGTCCGCTTT", "PBM binding z-score": 0.306},
      {"sequence": "CGATCTAGGTCAGAACAGGACAGTGAAGGATGAT", "PBM binding z-score": -0.161},
      {"sequence": "TAGCCTAGGTCATGCGCGCCAGTATAGTGTCGGC", "PBM binding z-score": 0.451},
      {"sequence": "GCTGCTAGGTCAGCTTGGTCAGCTAACGGGTACG", "PBM binding z-score": -0.534},
      {"sequence": "ACTATTAGTTTAGACGAGGGCAACCGATAGGTTG", "PBM binding z-score": 0.356},
      {"sequence": "TCTTGTAGATCAGCAGGAGGTTAAGAAAGATCGA", "PBM binding z-score": -0.411},
      {"sequence": "GCTAGCAGGCCATTGGGGTCACTCAATGACGGGC", "PBM binding z-score": -0.298},
      {"sequence": "ACAGACAGGTGAAGAAGGTAACTCAGGCTATCAT", "PBM binding z-score": -0.161},
      {"sequence": "TCTTGTAGATCACAGGTTAAGAAAGCCGAAGCCT", "PBM binding z-score": -0.161},
      {"sequence": "CCTAGTTGGTCAAGGTCACACACGCTATAGGTAC", "PBM binding z-score": 2.66},
      {"sequence": "TAGCCTAGGTCATTCAGGGTCCAGTATAGAAAGC", "PBM binding z-score": 0.918},
      {"sequence": "CAAACTAGGTCAGGAGGTCAAAGTCCGCTTCCCG", "PBM binding z-score": 4.23}
    ]},
    {"system": "LXRb:RXRa (NR concentration 270 nM, RXRa partner concentration 90 nM)", "assay": "PBM binding z-score (relative to random genomic background probes); higher = stronger binding; sequences stand for … in GC…GCGATTGACAGCGTAGAATGAAGG", "method_in_brief": "as §1", "values": [
      {"sequence": "CCTACTGGGCCATTCAGAGGTCAGTGATCATATG", "PBM binding z-score": 1.78},
      {"sequence": "CCTCGGAGGACAACAGGAGGTTAGAGCTGCCAGA", "PBM binding z-score": -0.556},
      {"sequence": "TGAATCAGGTTAAAGATCAGGGAACGTGGCGTCG", "PBM binding z-score": 0.221},
      {"sequence": "CGTCCATGGTCAGCAGGTCAGTGAAAGCGACGTG", "PBM binding z-score": -0.0301},
      {"sequence": "GCGACTGGGGCCAAGCAGGTTACCATAAGGTTGG", "PBM binding z-score": -0.129},
      {"sequence": "CTGGAAAGGTCGGTTGAGGTGAGTATACGGATAA", "PBM binding z-score": 1.12},
      {"sequence": "TCATATAGGTAAAGGTCAAAGTCGAACGATATGA", "PBM binding z-score": 5.5},
      {"sequence": "ACAGACAGGTGATGGAGGTAACTCAGGCTATCAT", "PBM binding z-score": -0.121},
      {"sequence": "TTACCAAGGTGAGCTGAGGACGTTGATCCAACTC", "PBM binding z-score": -0.542},
      {"sequence": "TCTAGTTGGTCAAAGGTCACACACTCGAAATGCG", "PBM binding z-score": 5.53},
      {"sequence": "ACTAGCAGGCCAAGGGTAACTCAAGATTAGTCCG", "PBM binding z-score": -0.0796},
      {"sequence": "CGTCCCAGGTCAAAGGTCAGTGAAGAGATGACGG", "PBM binding z-score": 6.02},
      {"sequence": "GCGACTAGGGCAAAGCAGGTTACCATAAGGTTGG", "PBM binding z-score": -0.376},
      {"sequence": "ATCTCTAGGCAACCAAGTTCAGTGAATGCCGAAC", "PBM binding z-score": 0.113},
      {"sequence": "GCATATAGGAAATACAAGGTGAAAGTCCGATTGT", "PBM binding z-score": 0.0762},
      {"sequence": "ATCTCTAGGTAACCAAGTTCAGTTAATGCCGAAC", "PBM binding z-score": 1.11},
      {"sequence": "GCGACTGGGGCAAAGCAGGGTACCATAAGGTTGG", "PBM binding z-score": -0.249},
      {"sequence": "CTACCAAGGTGAACAAGGTTGTTGATTACTATTC", "PBM binding z-score": 1.36},
      {"sequence": "CCTGCTAGGTCAATTGTCAGCTAAAGCAGCTCGC", "PBM binding z-score": 1.6},
      {"sequence": "GCTCGGAGGACAAGGTCATAGCTTTGTCCGTAGA", "PBM binding z-score": 2.77},
      {"sequence": "ACTCGGAGGAAAAAGGTCAGAGCTACGCCAGTGA", "PBM binding z-score": 2.45},
      {"sequence": "TCTCGGAGGACACGAAGGTCAGAGCGTTCCAGAG", "PBM binding z-score": 0.874},
      {"sequence": "GGAACGATGGCAAAGTTGATAGCATCTGTCGACG", "PBM binding z-score": -0.708},
      {"sequence": "CCTATTAGTTGACCATAAGGGCAACCAAAGCTCG", "PBM binding z-score": 0.965},
      {"sequence": "TCATATAGGTAAATGCTAGCTGAAAGTCCGATCT", "PBM binding z-score": 0.713},
      {"sequence": "GCTAGCAGGCCATTTGGGTCACTCATTGACGGGC", "PBM binding z-score": -0.128},
      {"sequence": "GGAACGGGGGCAAAGTTGATAGCATCTGTCGACG", "PBM binding z-score": 4.64},
      {"sequence": "TTACCAAGGTGAGCTGAGGTCGTTGGTCCAACTC", "PBM binding z-score": 0.439},
      {"sequence": "CCTTGGAGGACAGAAGGTCAGAGCTGTCCGCTTT", "PBM binding z-score": 1.23},
      {"sequence": "CGATCTAGGTCAGAACAGGACAGTGAAGGATGAT", "PBM binding z-score": 0.206},
      {"sequence": "TAGCCTAGGTCATGCGCGCCAGTATAGTGTCGGC", "PBM binding z-score": 2.36},
      {"sequence": "GCTGCTAGGTCAGCTTGGTCAGCTAACGGGTACG", "PBM binding z-score": 0.334},
      {"sequence": "ACTATTAGTTTAGACGAGGGCAACCGATAGGTTG", "PBM binding z-score": 0.275},
      {"sequence": "TCTTGTAGATCAGCAGGAGGTTAAGAAAGATCGA", "PBM binding z-score": 0.538},
      {"sequence": "GCTAGCAGGCCATTGGGGTCACTCAATGACGGGC", "PBM binding z-score": 3.06},
      {"sequence": "ACAGACAGGTGAAGAAGGTAACTCAGGCTATCAT", "PBM binding z-score": 0.234},
      {"sequence": "TCTTGTAGATCACAGGTTAAGAAAGCCGAAGCCT", "PBM binding z-score": 0.714},
      {"sequence": "CCTAGTTGGTCAAGGTCACACACGCTATAGGTAC", "PBM binding z-score": 3.92},
      {"sequence": "TAGCCTAGGTCATTCAGGGTCCAGTATAGAAAGC", "PBM binding z-score": 3.01},
      {"sequence": "CAAACTAGGTCAGGAGGTCAAAGTCCGCTTCCCG", "PBM binding z-score": 4.39}
    ]}
  ]
}
